Bioassay records deposited in PubChem BioAssay by National Center for Advancing Translational Sciences (NCATS).
A selection: hits, their analogues and other compounds. The true share with any hit is near 3.6%.
Sm TGR block = qHTS Assay for the Inhibitors of Schistosoma Mansoni Peroxiredoxins; purified TGR, DTNB reduction, TNB absorbance 405 nm; Potency, µM (top dose mostly 114 µM), inactives show at the highest dose activity change, negative = inhibition, usual class: inhibitors; actives 3% (n = 360,000); further: nearly all actives have a fitted effect of over 60% in size
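TGR 20 nM + NADPH 100 uM (dispensed conc.), cpd preinc 15 min RT; start with NADPH (500 uM addition) then DTNB (15 mM addition). Kinetic TNB absorbance, 405 nm filter. Four-parameter Hill fit across titration.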
FBPA Giardia inh = qHTS Assay for Inhibitors of Fructose-1,6-bisphosphate Aldolase from Giardia Lamblia | A8B2U2 | purified Giardia FBPA | Potency, µM (series often up to 59.6 µM), for inactives: at the top dose activity, negative = inhibition, usual class: inhibitors | actives 0.71% (n = 290,000) | AID 2451, 2010; further: nearly all actives have a fitted effect of over 55% in size
Target sequence (A8B2U2 whole entry, looked up): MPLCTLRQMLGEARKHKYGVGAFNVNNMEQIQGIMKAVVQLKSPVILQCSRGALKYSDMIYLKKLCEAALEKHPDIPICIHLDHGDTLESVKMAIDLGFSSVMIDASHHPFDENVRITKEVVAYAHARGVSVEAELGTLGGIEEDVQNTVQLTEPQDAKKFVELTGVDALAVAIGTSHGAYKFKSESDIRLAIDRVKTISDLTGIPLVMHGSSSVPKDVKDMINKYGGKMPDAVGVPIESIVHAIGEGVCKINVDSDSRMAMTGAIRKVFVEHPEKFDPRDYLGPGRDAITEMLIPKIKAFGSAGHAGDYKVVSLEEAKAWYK
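40 nM FBPA preincubated 10 min at RT with compound (up to 57.5 uM final), then substrate plus GAPDH/TPI/NAD/arsenate coupling and diaphorase/resazurin added. Fluorescence read after 20 min at RT, 525/598 nm.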
AmpC no deterg = qHTS Inhibitors of AmpC Beta-Lactamase (assay without detergent) | AID 485341, 2010 | P00811 | actives 0.52% (n = 330,000) | AmpC nitrocefin hydrolysis, absorbance 480 nm, 0.0001% Triton | Potency, µM (series often up to 57.1 µM), without a hit: top-dose activity change, negative = inhibition, hits mostly inhibitors;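 further: plate controls were no compound for no effect and no enzyme for full effect; nearly all actives have a fitted effect of over 20% in size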
Target sequence (P00811 whole entry, looked up): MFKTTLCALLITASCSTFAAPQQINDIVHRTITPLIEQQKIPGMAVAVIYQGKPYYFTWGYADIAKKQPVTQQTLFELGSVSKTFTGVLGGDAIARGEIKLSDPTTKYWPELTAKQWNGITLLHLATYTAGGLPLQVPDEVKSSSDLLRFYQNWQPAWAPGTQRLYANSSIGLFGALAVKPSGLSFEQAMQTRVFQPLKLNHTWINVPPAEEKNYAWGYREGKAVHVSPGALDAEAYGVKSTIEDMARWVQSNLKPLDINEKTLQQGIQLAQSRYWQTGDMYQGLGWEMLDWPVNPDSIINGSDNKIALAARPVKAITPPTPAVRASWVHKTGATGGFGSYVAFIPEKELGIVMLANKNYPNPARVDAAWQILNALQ
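AmpC (5.3 nM in the dispensed reagent) in 20 mM phosphate pH 7.0 with 0.01% (detergent screen) or 0.0001% Triton X-100 was preincubated with compounds for 15 min at room temperature. Nitrocefin was then added from an 800 uM solution, and hydrolysis was followed at 480 nm.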
AmpC detergent = qHTS Inhibitors of AmpC Beta-Lactamase (assay with detergent) | P00811 | AmpC hydrolysis of nitrocefin, absorbance 480 nm, 0.01% Triton | Potency, µM (series often up to 114 µM), for the others: at the top dose activity change, negative = inhibition, most hits filed as inhibitors | actives 0.041% (n = 370,000) | AID 485294, 2010;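 further: 0% = no-compound wells and -100% = no-enzyme wells; nearly all actives have a fitted effect of over 25% in size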
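AmpC (5.3 nM in the dispensed reagent) in 20 mM phosphate pH 7.0 with 0.01% (detergent screen) or 0.0001% Triton X-100 was preincubated with compounds for 15 min at room temperature. Nitrocefin was then added from an 800 uM solution, and hydrolysis was followed at 480 nm.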
Numbers without * were called inactive; ? = inconclusive; · = no result given; ! = not active in a repeat. The call rests on the fitted dose curve; in most records, active means well fitted curve in the direction sought with a large enough effect; inconclusive means small, poorly fitted or top-dose-only effect, or another doubt; inactive means no such curve, though single readings can be large; an effect the other way counts as inactive or inconclusive. Unless noted, on the % scale 0 is the no-effect control and ±100 the full control effect; potency means the concentration at half of the fitted maximal effect.

SMILES | Sm TGR block | FBPA Giardia inh | AmpC no deterg | AmpC detergent
O=C(CSc1ncccn1)NCc1cccc(Cl)c1 | 4% | -24% | -5% | -5%
Cn1c(SCC(=O)Nc2ccc(F)cc2F)nnc1-c1cccnc1 | 0% | 0% | 0.32µM* | ?
O=C(O)c1ccc(-n2[nH]c3c(c2=O)CCCC3)cc1 | 35µM* | -8% | -10% | -4%
COc1ccc(CC2C(=O)NC(=O)NC2=O)c(OC)c1 | 50µM* | -17% | -10% | -13%
Cc1ccc2c(c1)-c1onc(C(=O)N3CCN(c4cc(Cl)ccc4C)CC3)c1CO2 | 2% | · | · | 12%
O=C(COC(=O)c1ccccc1Oc1ccccc1)NCc1ccco1 | 16µM* | 2% | -14% | -21%
CC(C)(C)C(=O)NCC12C=CC(O1)C1C(=O)N(c3ccccc3)C(=O)C12 (configuration not stated) | 1.6µM* | -1% | -30% | ?
CCC(C)[C@H](NC(=O)[C@@H]1CSC2c3ccccc3C(=O)N21)C(=O)NC1CCCC1 (some centres not stated) | -12% | · | -30% | 6%
Cc1nnc(SCC(=O)Nc2nc(-c3ccc(F)cc3)cs2)[nH]c1=O | · | 19% | -28% | 6%
CN(C)/C=C1\C(=O)ON=C1c1ccccc1 | 69% | 8% | -15% | 2%
O=C(C1=C[C@@H](c2ccc(Br)cc2)C[C@@H](OCc2ccc(CO)cc2)O1)N1CCN(Cc2ccccc2)CC1 | 25µM* | -18% | 91% | 3%
Cc1ccc(C)n1-c1cccc(S(=O)(=O)N2CCOCC2)c1 | 35µM* | 1% | -2% | 9%
Cc1ccc(C(=O)/C=C\C(=O)c2ccc(C)cc2)cc1 | 1.8µM* | 3% | -23% | -7%
Cc1ccc(N(CC(C)C)S(=O)(=O)c2nnc(NC(=O)c3ccco3)s2)cc1 | 12% | · | · | 1%
CCc1nc2ccc(C(=O)NCCc3ccc(OC)c(OC)c3)cc2nc1CC | -3% | 1% | 122% | -12%
Cc1cc2cc(CNC(=S)NC3CCCCC3)ccc2n1C | 5% | 1% | ? | 1%
CCOC(=O)c1cc(CNC(=O)c2c(C)oc3c2CCCC3)c(C)o1 | 22µM* | -2% | 50% | -1%
CC(=O)N1CCOc2ccc(S(=O)(=O)N3CC(C)CC(C)C3)cc21 (configuration not stated) | -2% | 29% | 28% | -2%
Cc1csc(N/N=C/c2ccc(O)c([N+](=O)[O-])c2)n1 | 10µM* | ? | -50% | 4%
COC(=O)c1c(NC(=O)C2CC2)sc2c1CCCC2 | 4% | -1% | 45µM* | ?
Cc1c(/C(O)=C2\C(=O)C(=O)N(CCN(C)C)C2c2ccccc2)cnn1-c1ccccc1 (configuration not stated) | 13µM* | -1% | -3% | -13%
CSCCC(NS(=O)(=O)c1ccc(C)cc1)C(=O)N1CC=C(c2ccccc2)CC1 (configuration not stated) | 5% | · | -16% | -11%
COc1ccc(CC2C(=O)N(C)C(=O)N(C)C2=O)c(OC)c1 | ? | ? | -13% | -5%
C=CCc1c(C)nc(-c2ccccc2)nc1N/N=C(\C)c1ccccc1 | -11% | ? | 28µM* | ?
Cc1ccc2nc(/C(C#N)=C/c3ccc(-c4cccc([N+](=O)[O-])c4)o3)[nH]c2c1 | -13% | -2% | 11µM* | -11%
SMILES | Sm TGR block | FBPA Giardia inh | AmpC no deterg | AmpC detergent
Cc1ccc2sc(N(Cc3cccnc3)C(=O)CCOc3ccccc3)nc2c1C | 35µM* | · | · | 7%
CCC1CCCCN1S(=O)(=O)c1ccc(C(=O)Nc2sc3c(c2C(N)=O)CCC3)cc1 (configuration not stated) | 35µM* | · | · | -4%
CCC(=O)N1c2ccccc2CC1C(=O)NCCc1cc(OC)c(OC)c(OC)c1 (configuration not stated) | -8% | · | · | ?
NC(=O)c1c(NC(=O)COC(=O)c2ccc(O)c(Cl)c2)sc2c1CCCC2 | · | · | 16µM* | ·
O=C1/C(=C/c2cccnc2)SC(=S)N1c1ccccc1 | -3% | 12% | -20% | -7%
COc1ccc(C2C=C(c3ccc(Br)s3)Nc3ncnn32)cc1OC (configuration not stated) | 50µM* | -12% | 19% | -2%
Cc1cccc(C)c1NC(=O)CCCCCC1NC(=O)NC1C (configuration not stated) | 25µM* | 10% | -15% | -6%
CCC(C)[C@H](NC(=O)[C@H](Cc1ccccc1)n1c(=O)[nH]c2ccccc2c1=O)C(=O)N1CCC[C@@H]1C(=O)O (some centres not stated) | -16% | -2% | -27% | -8%
Cc1ccc2cn[nH]c2c1NC(=S)NC(=O)c1ccccc1 | 14µM* | -14% | -27% | -2%
CCCn1c(C)nc2c(N(CCOC)CCOC)nc(C)nc21 | · | 0% | · | ·
CCOC(=O)C1=C(C)OC(N)=C(C#N)C1c1ccsc1 (configuration not stated) | ? | ? | -16% | -4%
Cc1nn(CC(=O)NCCc2ccccc2Cl)c(=O)c2nn(-c3ccccc3)c(C)c12 | 9% | · | · | 25%
O=C(NC1CCCCCC1)c1cc2c(Cl)nc3ccccc3c2s1 | -8% | · | · | -11%
COc1ccc2c(c1)CC(C(=O)NCCc1ccc(S(N)(=O)=O)cc1)CO2 (configuration not stated) | -1% | · | · | 14%
CCC(C)Sc1cc(C(F)(F)F)c(C(=O)Nc2ccc(Cl)cc2)cn1 (configuration not stated) | 10% | -4% | 10µM* | 8%
Cc1cc(NC(=O)c2cc(-c3ccc(Cl)cc3)on2)nn1Cc1ccc(Cl)cc1 | -5% | · | · | 0%
COc1ccc(C2C=C(c3ccccc3)Nc3nc(NC(C)=O)nn32)cc1 (configuration not stated) | 20µM*! | 3% | -18% | 20%
CCOc1ccc(/C=C2/SC(=O)NC2=S)cc1 | 45µM* | 15% | -24% | 1%
CC1(C)CC(=O)C2=C(C1)OC(N)=C(C#N)C2c1ccc2c(c1)OCO2 (configuration not stated) | 0% | -2% | -28% | -17%
Cc1ccc(C)c(/C(O)=C2/C(=O)C(=O)N(CCN3CCOCC3)C2c2ccco2)c1 (configuration not stated) | 20µM* | -13% | 132% | 10%
C/C(=N\NP(=S)(c1ccccc1)c1ccccc1)c1ccc(O)cc1O | -3% | -18% | 16µM* | 9%
O=S(=O)(NCc1ccccn1)c1ccc(Cl)s1 | -2% | -13% | -17% | 2%
NS(=O)(=O)c1ccc(N2N=C(c3ccccc3)CC2c2cccc(F)c2)cc1 (configuration not stated) | -1% | -8% | -26% | ?
COc1ccc(OC)c(-n2c(SCC(=O)Nc3cccc(S(N)(=O)=O)c3)nc3ccccc3c2=O)c1 | 25% | 0% | -39% | 10%
CN(CCc1ccccn1)Cc1ccc(Cl)c(Cl)c1 | -2% | ? | 14% | 0%
CN(Cc1ccccc1)c1nc(-c2ccc(F)cc2)cc(C(F)(F)F)n1 | 9% | · | · | 11%
COc1ccc(-n2c(Cc3cccn3C)nnc2SCC(=O)NCc2ccc(F)cc2)cc1 | -36% | -2% | 84% | ?
Cc1ccc2cc(C(c3nnnn3Cc3ccccc3)N3CCN(c4ccccc4)CC3)c(=O)[nH]c2c1 (configuration not stated) | 22µM* | -16% | -14% | 5%
CC(C)N=c1scc(-c2ccco2)n1/N=C/c1ccc(O)c(O)c1 | -12% | -19% | -47% | 5%
